± gives the standard deviation. In all, about 8,200 sequences were measured (“pre-steady-state target cleavage rate”: median about 0.024, highest 2% from about 1.3 on). Only a selection was taken, and the highest values are over-represented in it overall.
Test system: MIWI (PIWIL1) piRISC loaded with L1MC piRNA (30 nt)
Test: pre-steady-state target cleavage rate (min^-1); MIWI and MILI are mouse PIWI proteins and EfPiwi is from a freshwater sponge; tags in brackets are library labels; higher = faster piRNA-guided slicing of the target
Settings: guide: L1MC piRNA 5'p-UAACUAAAUACUAUGCAAGCUGUAGGUCCU
Method in brief: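 Active affinity-purified piRISC carrying one synthetic guide (1 nM) was mixed with a transcribed, DNA-blocked target RNA library […] in HEPES–potassium acetate buffer at 33 °C for 0–8 or 0–960 min, with or without 500 nM GTSF1 partner protein. Uncleaved targets were then sequenced and normalised to depth and to weakly complementary targets. Three trials were pooled, and k3 was capped at 0.0001 min^-1. A burst-and-steady-state fit was applied to obtain the pre-steady-state cleavage rate.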

[1] = auxiliary factor: 500 nM mouse GTSF1
[2] = auxiliary factor: none (no GTSF1)
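Also: 1 nM active piRISC with 0.1 nM target library at 33 °C single turnover.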

| Sequence | pre-steady-state target cleavage rate [1] | pre-steady-state target cleavage rate [2] |
| --- | --- | --- |
| GGGACCUACAGCUUGCAUAGUAUUUAGUUA | 1.32 ± 0.097 | 0.113 ± 0.025 |
| UGGACGAUCAGCUUGCAUAGUAUUUAGUAA | 0.953 ± 0.064 | 0.0656 ± 0.013 |
| UGGACCUUCAGCUUGCAAAGUAUUUAGUUA | 1.34 ± 0.073 | 0.0368 ± 0.0084 |
| UGGAUCUACAGCUUGCAUAGUAUUUAGUUA | 1.57 ± 0.062 | 0.0958 ± 0.019 |
| AGGACCUCCAGCUUGCAUAGUAUUUAGUUA | 1.22 ± 0.048 | 0.0926 ± 0.018 |
| UCCUGUUACAGCUUGCAUAGUAUUUAGUUA | 1.28 ± 0.058 | 0.0747 ± 0.013 |
| UCCUGGUACAGCUUGCAUAGUUAUUAGUUA | 0.115 ± 0.018 | 0.018 ± 0.0051 |
| AGGACCUUCAGCUUGCAUAGUAUUUAGUAA | 1.07 ± 0.079 | 0.0632 ± 0.012 |
| UCGAGGUACAGCUUGCAUAGUAUUUUCAAA | 0.278 ± 0.038 | 0.00215 ± 0.0021 |
| UCGACCUACAGCUUGCUUAGUAUUUAGUAA | 1.02 ± 0.068 | 0.0176 ± 0.005 |
| UCCUGGAUCAGCUUGCAUAGAAUUUACAAA | 0.0559 ± 0.014 |  |
| UGACCUACAGCUUGCAUAGUAUUUAGUUA | 1.57 ± 0.061 | 0.0842 ± 0.016 |
| UCCACCUACAGCUUGGUAAGUAUUUAGUUA | 0.0619 ± 0.011 |  |
| AGGACCUACAGCAUGCAUAGUAUUUAGUAA | 0.986 ± 0.075 | 0.0556 ± 0.014 |
| UCCACUUACAGCUUGCAUAGUAUUUAGUUA | 1.17 ± 0.034 | 0.0668 ± 0.0094 |
| AGGACCUUCAGCUUCCAUAGUAUUUAGUUA | 0.101 ± 0.023 | 0.00546 ± 0.0024 |
| UCCUGGAACAGCGUUGCAUAGUAUUUAGUUA | 0.939 ± 0.055 | 0.0303 ± 0.0056 |
| UCGACCUACAGUUGCAUAGUAUUUAGUUA | 0.955 ± 0.065 | 0.00747 ± 0.0023 |
| UCCUCUCUACAGCUUGCAUAGUAUUUAGUUA | 0.797 ± 0.038 | 0.0529 ± 0.0081 |
| UCCUCCAACAGCUUGCAUAGUAUUUAGAUA | 0.491 ± 0.042 | 0.0201 ± 0.0048 |
| UGGAACCUACAGCUUGCAUAGUAUUUAGUUA | 1.41 ± 0.1 | 0.0747 ± 0.016 |
| UCCUGGAACAGCUUGCAUAGUAUAAACAAA | 0.18 ± 0.043 |  |
| UCGACGUUCAGCUUGCAUAGUAUUUAGUUA | 1.3 ± 0.036 | 0.0748 ± 0.015 |
| UCCUGGAACAGCUUGCAAAGUAUUUUCAAA | 0.0876 ± 0.018 | 0.00328 ± 0.002 |

| Sequence | pre-steady-state target cleavage rate [1] | pre-steady-state target cleavage rate [2] |
| --- | --- | --- |
| UGCACCUACAGCUUGCAAAGUAUUUAGUUA | 1.23 ± 0.08 | 0.0409 ± 0.0074 |
| UCCUCCUACUGCUAGCAUAGUAUUUAGUUA | 0.871 ± 0.033 | 0.0164 ± 0.0031 |
| AGGAGCUACACCUUGCAUAGUAUUUAGUUA | 1.36 ± 0.044 | 0.0609 ± 0.012 |
| UCCUGGAAACAGCUUGCAUAGUAUUUAGUUA | 1.34 ± 0.051 | 0.0675 ± 0.012 |
| UCCUGGUACAGCAUGCAUAGUAAUUAGUUA | 0.457 ± 0.054 | 0.0118 ± 0.0031 |
| UCCUGGAACUCGUUGCAUAGUAUUUAGUAA | 0.071 ± 0.011 | 0.00318 ± 0.0021 |
| UCCUGGAUGUCCUUUCAUAGUAUUUAGUUA | 0.0134 ± 0.004 |  |
| UCCUGGAUCAGCUUGGAUAGUAUUUAGUUA | 0.775 ± 0.064 | 0.0476 ± 0.0092 |
| UCGACCUACAGCUUGCAUAGUUAAUUCAAA | 0.538 ± 0.15 |  |
| AGGACCAACAGCUAGCAUAGUAUUUAGUUA | 1.08 ± 0.052 | 0.038 ± 0.01 |
| UCGAGCUACAGCAUGCAUAGUAUUUAGUUA | 1.19 ± 0.054 | 0.0332 ± 0.0062 |
| UCCUGGUACAGCUUGCAUGGUAUUUAGUUA | 0.891 ± 0.058 | 0.0741 ± 0.018 |
| AGGACCUACAGCUUGCUUAGAAUUUAGUUA | 0.377 ± 0.04 | 0.00929 ± 0.0032 |
| UCCUGGAUCAGCUUGCAUAGUAUUUAGUAA | 0.96 ± 0.047 | 0.0287 ± 0.0064 |
| UGGAGCUUCAGCUUGCAUAGUAUUUAGUUA | 1.34 ± 0.048 | 0.0706 ± 0.01 |
| UCCUGCUUGUGCUUGCAUAGUAUUUACAAA | 0.0637 ± 0.014 | 0.00366 ± 0.0024 |
| UCCUCCUUCAGCUAGCAUAGUAUUUAGUUA | 0.78 ± 0.032 | 0.0147 ± 0.0034 |
| UGGACCUACAGCUUGCUUAGUAUUAAGUUA | 0.454 ± 0.041 | 0.012 ± 0.0028 |
| AGGAGCCUACAGCUUGCAUAGUAUUUAGUUA | 1.4 ± 0.072 | 0.0847 ± 0.013 |
| UCCUGGUAAAGCUUGCAUAGUAUUUAGUUA | 0.551 ± 0.037 | 0.0419 ± 0.0086 |
| UGGACCUACUGCUUGCAUAGUAUUUAGUUA | 1.46 ± 0.073 | 0.0611 ± 0.0097 |
| UCCUCCUACAGCUCGCAUAGUAUUUAGUUA | 1.31 ± 0.051 | 0.0488 ± 0.0093 |
| UCCUGCUACAGCUUGCAUAUAUUUAGUUA | 0.408 ± 0.045 | 0.00397 ± 0.0033 |
